MazEF act: activators of E. coli MazEF toxin-antitoxin RNase, primary screen, biochemical, fluorescence, uHTS; 0.32% of 350,000 active; AID 504720, 2011; Endoribonuclease toxin MazF (Escherichia coli (strain K12)), P0AE70; FAM/BHQ RNA-DNA oligo cleavage fluorescence, 5 h; activation, % at 20 µM; in the data active means activation above about 50%
BoNT F protease: BoNT/F light chain protease inhibitors, primary screen, biochemical, flow cytometry, MLPCN library | Multiplex microsphere protease cleavage assay | inhibition, % at 10 µM | 0.22% of 360,000 active | AID 588497, 2011; in the data active means inhibition above about 35%, passing the limit was not always enough; inconclusive means no clear call, values can overlap the other calls; further: plate controls were buffer without enzyme for full effect and enzyme alone for no effect
BoNT A protease: BoNT/A light chain protease inhibitors, primary screen, biochemical, flow cytometry, MLPCN library; Botulinum neurotoxin type A light chain protease (Clostridium botulinum A str. ATCC 3502); multiplex microsphere protease substrate cleavage; inhibition, % at 10 µM; 0.17% of 360,000 active; AID 588499, 2011; further: plate controls were buffer without enzyme for full effect and enzyme alone for no effect
VHR inh abs: VHR1 phosphatase inhibitors, primary screen, biochemical, absorbance, uHTS | recombinant VHR phosphatase, pNPP absorbance | Dual specificity protein phosphatase 3 (Homo sapiens), P51452 | inhibition, % at 13.3 µM | AID 1654, 2009 | 0.52% of 290,000 active; in the data active means inhibition above about 50%
Autofluor counter: flagged as autofluorescent in microsphere protease counterscreen. compound autofluorescence counterscreen, microsphere flow cytometry; stronger effect = higher value. fluorescence intensity (test concentration not listed). 3.1% of 360,000 active. AID 624483; in the data active means fluorescence intensity above about 16000; inconclusive means no clear call, values can overlap the other calls
Anthrax LF prot: Bacillus anthracis LF protease inhibitors, primary screen, biochemical, multiplex microsphere, MLPCN library. Lethal factor (Bacillus anthracis), P15917. multiplex microsphere protease cleavage assay. inhibition, % at 10 µM. 0.12% of 360,000 active. AID 588501, 2011; further: plate controls were buffer without enzyme for full effect and enzyme alone for no effect
Target sequence (P15917 whole entry, looked up): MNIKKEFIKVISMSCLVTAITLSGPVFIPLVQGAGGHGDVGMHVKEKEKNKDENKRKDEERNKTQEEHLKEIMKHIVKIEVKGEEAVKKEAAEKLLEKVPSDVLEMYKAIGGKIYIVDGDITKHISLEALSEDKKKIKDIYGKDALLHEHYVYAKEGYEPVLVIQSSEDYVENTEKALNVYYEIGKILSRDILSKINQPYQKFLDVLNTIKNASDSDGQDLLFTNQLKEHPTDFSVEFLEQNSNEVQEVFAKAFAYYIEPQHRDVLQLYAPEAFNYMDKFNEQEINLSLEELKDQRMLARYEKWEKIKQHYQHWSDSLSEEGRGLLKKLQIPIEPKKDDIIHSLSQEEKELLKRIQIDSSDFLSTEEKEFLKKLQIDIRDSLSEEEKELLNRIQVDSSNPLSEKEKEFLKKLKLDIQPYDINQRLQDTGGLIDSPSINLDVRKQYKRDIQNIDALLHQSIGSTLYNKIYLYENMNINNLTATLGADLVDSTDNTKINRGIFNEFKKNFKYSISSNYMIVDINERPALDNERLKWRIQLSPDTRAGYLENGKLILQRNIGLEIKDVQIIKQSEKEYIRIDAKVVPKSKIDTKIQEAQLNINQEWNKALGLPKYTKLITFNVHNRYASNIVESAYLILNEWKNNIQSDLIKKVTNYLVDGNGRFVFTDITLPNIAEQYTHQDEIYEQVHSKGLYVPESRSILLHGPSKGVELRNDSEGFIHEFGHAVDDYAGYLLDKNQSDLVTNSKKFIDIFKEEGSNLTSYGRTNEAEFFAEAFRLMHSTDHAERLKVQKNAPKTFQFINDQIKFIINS
BoNT-A LC CP1: BoNT/A light chain protease inhibitors, confirmation, biochemical, flow cytometry, cherry pick 1; shares compounds with BoNT F protease; multiplex microsphere protease assay; inhibition, % at 10 µM; 3% of 720 active; AID 602139, 2011; in the data active means inhibition above about 32%
BoNT-F LC CP1: BoNT/F light chain protease inhibitors, confirmation, biochemical, flow cytometry, cherry pick 1; multiplex microsphere protease cleavage assay; inhibition, % at 10 µM; shares compounds with BoNT F protease; 720 tested, under 10 active; call rule not given here
LF protease CP1: Bacillus anthracis LF protease inhibitors, confirmation, biochemical, multiplex microsphere, cherry pick 1; shares compounds with BoNT F protease; multiplex microsphere protease cleavage assay; inhibition, % at 10 µM; 720 tested, under 10 active; call rule not given here
An asterisk follows results filed as active. Compounds with a hit are over-represented: about 4% of the library has one in this group of screens. Unless noted, no stated cut-off is given here; in the data, active means inhibition above about 30%; inconclusive means no clear call, values can overlap the other calls; inactive means below that.

Results for CC(=O)c1ccc(S(=O)(=O)Nc2ccc(C(=O)N3CCC3)cc2)cc1 ?
MazEF act: 5.3; BoNT F protease: 40.1*; BoNT A protease: -1.6; Autofluor counter: 4779; Anthrax LF prot: -0.5; BoNT-A LC CP1: -1.0; BoNT-F LC CP1: -1.7; LF protease CP1: -3.6

How did COC(=O)c1sccc1NC(=O)c1ccco1 do in these assays?
MazEF act: 5.1; BoNT F protease: 36.5*; BoNT A protease: 0.3; VHR inh abs: 8.3; Autofluor counter: 4135; Anthrax LF prot: -3.2; BoNT-A LC CP1: -1.8; BoNT-F LC CP1: -2.9; LF protease CP1: -2.7

What do the screens show for `CCOc1ccc2[nH]c(=S)[nH]c2c1`?
MazEF act: 6.9; BoNT F protease: -9.0; BoNT A protease: -0.5; VHR inh abs: -10.5; Autofluor counter: 4344; Anthrax LF prot: -0.7

What do the screens show for `CN(C)CCN(CC1CCCN(Cc2ccccc2F)C1)C(=O)c1ccc(Cl)cc1` (centres undefined)?
MazEF act: 11.3; BoNT F protease: 44.5*; BoNT A protease: 1.6; VHR inh abs: 10.7; Autofluor counter: 3527; Anthrax LF prot: 9.0; BoNT-A LC CP1: -0.4; BoNT-F LC CP1: -4.2; LF protease CP1: 0.2

How did CCNC(=O)NC(=O)CSc1cccc(C(F)(F)F)c1 do in these assays?
MazEF act: 6.0; BoNT F protease: 9.9; BoNT A protease: 0.6; VHR inh abs: 18.9; Autofluor counter: 9999; Anthrax LF prot: 0.9

What do the screens show for `O=C(O)c1ccc(NC(=O)c2cccc(S(=O)(=O)Nc3ccc(C(=O)O)cc3)c2)cc1`?
MazEF act: 8.0; BoNT F protease: 39.0*; BoNT A protease: 3.0; VHR inh abs: -46.6; Autofluor counter: 3985; Anthrax LF prot: 6.7; BoNT-A LC CP1: -0.4; BoNT-F LC CP1: 3.9; LF protease CP1: 1.8

How did CC(=O)N(c1ccc(N(C(C)=O)S(=O)(=O)c2ccccc2)cc1)S(=O)(=O)c1ccccc1 do in these assays?
MazEF act: -19.7; BoNT F protease: 5.9; BoNT A protease: -0.2; VHR inh abs: 20.4; Autofluor counter: 3060; Anthrax LF prot: -6.5

What do the screens show for `CSc1cnc2c(N)nc(N(C)C)nc2n1`?
MazEF act: 3.4; BoNT F protease: 48.9*; BoNT A protease: 5.8; VHR inh abs: 39.0; Autofluor counter: 2866; Anthrax LF prot: 3.6; BoNT-A LC CP1: -1.3; BoNT-F LC CP1: -1.1; LF protease CP1: -1.9

What do the screens show for `COc1ccc(Cl)cc1N(CC(=O)NC(C(C)C)C(C)C)S(C)(=O)=O`?
MazEF act: -3.1; BoNT F protease: 8.8; BoNT A protease: 1.2; VHR inh abs: -1.5; Autofluor counter: 1886; Anthrax LF prot: 5.7

How did CC(=O)c1c(C)nc(-c2ccc(Cl)cc2)nc1N do in these assays?
MazEF act: 1.1; BoNT F protease: 50.4*; BoNT A protease: 5.3; VHR inh abs: 12.5; Autofluor counter: 2357; Anthrax LF prot: 1.2; BoNT-A LC CP1: 4.8; BoNT-F LC CP1: 24.5; LF protease CP1: 5.2

Results for CCN(C(=O)c1ccc(C)c(Br)c1)c1ccccc1 ?
MazEF act: -0.9; BoNT F protease: 60.1*; BoNT A protease: 5.7; VHR inh abs: 16.5; Autofluor counter: 2754; Anthrax LF prot: 1.0; BoNT-A LC CP1: -1.1; BoNT-F LC CP1: -2.0; LF protease CP1: 0.3

Results for Cc1c(C(=O)NCc2ccccn2)oc2ccccc12 ?
MazEF act: -10.2; BoNT F protease: 2.9; BoNT A protease: -0.7; VHR inh abs: -7.5; Autofluor counter: 10864; Anthrax LF prot: 0.0

What do the screens show for `COC(=O)[C@@H](Cc1ccccc1)NS(=O)(=O)N[C@H](Cc1ccccc1)C(=O)OC`?
MazEF act: 4.0; BoNT F protease: -4.9; BoNT A protease: -0.1; Autofluor counter: 3955; Anthrax LF prot: -12.5

How did C=CCc1cccc(CNn2cnnc2)c1O do in these assays?
MazEF act: 5.1; BoNT F protease: 42.6*; BoNT A protease: -1.2; VHR inh abs: 10.7; Autofluor counter: 4273; Anthrax LF prot: 3.0; BoNT-A LC CP1: -0.9; BoNT-F LC CP1: -0.4; LF protease CP1: -4.1

Results for Cc1cc(NC(=O)COC(=O)C2CCN(S(=O)(=O)c3c(Cl)cccc3Cl)CC2)no1 ?
MazEF act: -7.5; BoNT F protease: -0.1; BoNT A protease: -0.6; VHR inh abs: -0.5; Autofluor counter: 3454; Anthrax LF prot: -5.5

How did CCN1C(=O)C(NC(C)=O)c2cc(OC)ccc21 (centres undefined) do in these assays?
MazEF act: -1.9; BoNT F protease: -5.9; BoNT A protease: -0.8; VHR inh abs: 8.6; Autofluor counter: 2774; Anthrax LF prot: -1.3

How did COc1ccc(CC2(CO)CCN(S(=O)(=O)c3sccc3C)CC2)cc1 do in these assays?
MazEF act: -1.3; BoNT F protease: 37.9*; BoNT A protease: 6.3; VHR inh abs: 29.6; Autofluor counter: 4205; Anthrax LF prot: -6.3; BoNT-A LC CP1: 0.6; BoNT-F LC CP1: -6.7; LF protease CP1: 0.9

What do the screens show for `C=CCn1c(Cc2cccs2)nnc1SCC(=O)NCc1ccco1`?
MazEF act: -13.9; BoNT F protease: -5.1; BoNT A protease: 0.4; VHR inh abs: 10.7; Autofluor counter: 3007; Anthrax LF prot: 0.8

Results for Cc1ccc(C(=O)Nc2ccon2)cc1S(=O)(=O)N1CCCCCC1 ?
MazEF act: 4.9; BoNT F protease: 0.4; BoNT A protease: 0.4; VHR inh abs: -12.0; Autofluor counter: 11490; Anthrax LF prot: -3.8

Results for O=c1c2ccccc2nnn1CCN1CCOCC1 ?
MazEF act: 2.8; BoNT F protease: 0.2; BoNT A protease: -0.9; VHR inh abs: 6.7; Autofluor counter: 2029; Anthrax LF prot: -1.0

How did C=CCn1c(C(CC)CC)nc2ccccc21 do in these assays?
MazEF act: 11.6; BoNT F protease: 35.8*; BoNT A protease: -2.3; VHR inh abs: -15.4; Autofluor counter: 4311; Anthrax LF prot: -16.0; BoNT-A LC CP1: -0.2; BoNT-F LC CP1: -1.5; LF protease CP1: 2.8

What do the screens show for `CCn1c(/C=C/c2ccccc2[N+](=O)[O-])nc2ccccc2c1=O`?
MazEF act: 2.6; BoNT F protease: -30.8; BoNT A protease: -4.4; VHR inh abs: 23.4; Autofluor counter: 2080; Anthrax LF prot: -2.7
